# Test results taken from PubChem BioAssay AID651602 (The Scripps Research Institute Molecular Screening Center, 2012).
# Several values for one entry are separate records, joined by “and”; a condition that tells them apart may be missing. Identical values can stand only once. Screen size: about 360,000 compounds; about 950 (0.26%) were called active. The list comes from a sample in which actives are over-represented; it also holds similar structures and randomly drawn compounds. A number with no mark means an inactive call. Rule as the data show it: active = inhibition above about 11%; inactive = the rest.
# Assay: growth loss of phage-infected E. coli, primary screen, RecBCD inhibitor project, absorbance, with phage, HTS (AID 651602)
# Details: at 11.9 µM, hits give high values
row,SMILES,inhibition
1,Oc1c(Cl)cc(Cl)c(Cl)c1Cc1c(O)c(Cl)cc(Cl)c1Cl,17.2% (active)
2,CC(=O)NN1C(=O)c2ccccc2NC1c1ccccc1 (stereo not drawn),-1.19%
3,CC(=O)c1c(C)n([O-])c2ccccc2[n+]1=O,25.5% (active)
4,CC(c1cccnc1)N(CCN(C)C)C(=O)Nc1ccc(Cl)c(Cl)c1 (stereo not drawn),1.6%
5,O=C(NS(=O)(=O)c1cccs1)[C@H]1O[C@@H](n2ccc(=O)[nH]c2=O)[C@H](O)[C@@H]1O,3.33%
6,COc1ccc(C2=CN(Cc3ccccc3)C(c3ccc(OC)cc3)CC2=O)cc1 (stereo not drawn),3.64%
7,COC(=O)c1cc2c(c3c4cc(F)ccc4n(S(=O)(=O)c4ccccc4)c13)C(=O)N(Cc1ccccc1OC)C2,0.23%
8,CC1=C(C/C=C(\C)CCCC(C)CCCC(C)CCCC(C)C)C(=O)c2ccccc2C1=O (stereo not drawn),99.2% (active)
9,O=C(Nc1ccc(C2CC2(Cl)Cl)cc1)c1cccc([N+](=O)[O-])c1 (stereo not drawn),1.49%
10,O=C(COc1ccc(F)cc1Br)NCC1COc2ccccc2O1 (stereo not drawn),1.96%
11,COC(=O)N/N=C/c1c[n+]([O-])c2ccccc2[n+]1[O-],37.5% (active)
12,ON=C1/C(=N\O)CC2(C/C1=N/O)OCCO2,13.7% (active)
13,Cc1cc(Br)cn2c(Cc3ccccc3C(F)(F)F)c(-c3ccc(C#N)cc3)nc12,4.55%
14,OC(c1ccc(Cl)cc1)c1ncc(-c2ccc(Cl)cc2)[nH]1 (stereo not drawn),7.68%
15,CO/N=C(\C(=O)N[C@@H]1C(=O)N2C(C(=O)O)=C(COC(C)=O)CS[C@H]12)c1csc(N)n1 (stereo in doubt),101% (active) and 100% (active) and 99.7% (active)
16,O=C(Nc1cc(-c2ccccc2)nn1-c1ccccc1F)c1ccc([N+](=O)[O-])cc1,3.65%
17,CCc1ccc(C2=CC(=O)CC(C)(C)C2=O)cc1,1.83%
18,CC1CN(C(=S)Nc2ccccc2F)CC(C)O1 (stereo not drawn),2.38%
19,Cc1ccc(NC(=O)CCC(=O)N/N=C/c2ccco2)c(C)c1,0%
20,CCCCNC(=O)c1cn(CC)c2cc(N3CCN(C(=O)c4ccco4)CC3)c(F)cc2c1=O,1.02%
21,COC(=O)C1=C(C(=O)OC)C2C=C(C(C)C)C1C(=O)C2(C)O (stereo not drawn),3.33%
22,O=C(CC(O)(C(F)(F)F)C(F)(F)F)Nc1ccc(Cl)c(Cl)c1,15.6% (active)
23,CCCCNc1cccc2c1S(=O)(=O)N[C@@H](C)CO2,2%
24,COc1cccc(CC(=O)N2CCN(C(=O)C(=O)c3cccc(C(F)(F)F)c3)CC2)c1,0.39%
25,COC(=O)C1=C(C)N(Cc2ccc(C(F)(F)F)cc2)C(=NCc2ccc(C(F)(F)F)cc2)NC1c1cccc(Cl)c1 (stereo not drawn),1.58%
26,O=S(=O)(c1cccs1)N1CCCc2nc(-c3ccc(Br)cc3)ccc21,3.49%

row,SMILES,inhibition
1,CC(C)(C)n1nc(C2CC2)c(Br)c1NC(=O)c1ccccc1F,3.69%
2,CC(C)C[C@H](NC(=O)CC1CCCC1)C(=O)N1CCC[C@H]1C(=O)NCc1ccccc1,-1.58%
3,CC(=NNC(N)=O)c1ccc(Cl)c(-n2cccc2)c1,5.68%
4,CC(C)CNc1cccc2c1S(=O)(=O)N[C@H](C)CO2,5.2%
5,CCOC(=O)c1ccc(NC(=O)Cn2cnc3cc(C)c(C)cc32)cc1,18.8% (active)
6,C=CCn1c(=O)c(C(=O)Nc2ncccc2O)c(O)c2ccccc21,3.7%
7,O=C(COc1cc(Cl)c(Cl)cc1Cl)NCCc1ccccn1,-0.15%
8,O=C(/C=C/c1ccc([N+](=O)[O-])o1)NNC(=O)c1ccc(F)cc1,29.6% (active)
9,O=C(NCc1ccccc1)[C@@H]1CCCN1C(=O)[C@@H](NS(=O)(=O)c1ccc(F)cc1F)C1CCCCC1,3.12%
10,N#Cc1ccc(OCCCN2CCC(C(O)(c3ccccc3)c3ccccc3)CC2)c(F)c1,0.63%
11,COc1cccc(NC(=O)N(C)C[C@@H]2OCc3cn(nn3)CCCC(=O)N([C@@H](C)CO)C[C@H]2C)c1,1.68%
12,COc1ccccc1NC(=S)N1CCN(c2ccc(F)cc2)CC1,2.7%
13,O=C(O)Cn1cnc2c(NCc3ccccc3)ncnc21,-1.71%
14,CCOC(=O)c1ccc(NC(=O)CS(=O)(=O)c2cn(CC)c3ccccc23)cc1,0.46%
15,CN(C)C(=O)N1CCN(C(=O)[C@@H](Cc2ccccc2)NC(=O)[C@H]2O[C@@H](n3ccc(N)nc3=O)[C@H](O)[C@@H]2O)CC1,1.56%
16,O=c1ccc2c(-c3ccccc3S(=O)(=O)O)c3ccc(O)c(O)c3oc-2c1O,12.7% (active)
17,COc1ccc(OC)c(NC(=O)CCN2CCC(C)CC2)c1,-0.47%
18,CC(=O)N1C[C@@H](CO)[C@@H](N(C)C(=O)C(C)(C)C)C[C@H]1c1ccccc1Br,2.5%
19,O=C(NCc1ccccc1)[C@H]1CCCN1C(=O)[C@@H]1CCCN1C(=O)c1ccc(Cl)cc1Cl,1.72%
20,Oc1cccc(/C=N/Nc2ccc(Cl)nn2)c1O,13.1% (active)
21,COc1ccc(OC)c(Cc2cnc3nc(N)nc(N)c3c2C)c1,82.4% (active)
22,Cc1cccc(NC(=O)CCn2c(=O)oc3ccccc32)c1,0.64%
23,O=C(NC(Nc1nc2ccc([N+](=O)[O-])cc2s1)(C(F)(F)F)C(F)(F)F)c1ccccc1,12.8% (active)
24,O=C1NC(=Nc2ccc(Cl)cc2)SC1Cc1cccc(Cl)c1Cl (stereo not drawn),3.76%
25,O=C(Nc1ccc(F)cc1)C1CCN(C(=O)c2ccc([N+](=O)[O-])cc2)CC1,1.84%
26,COc1ccc(N(CC(=O)NC2CCCCC2)S(=O)(=O)c2c(C)[nH]c(=O)[nH]c2=O)cc1,-1.14%

row,SMILES,inhibition
1,Cc1cc(OC(=O)NCCc2ccc(F)cc2)ccc1F,1.19%
2,CC(NC(=S)Nc1ccccc1)C1COc2ccccc2O1 (stereo not drawn),4.25%
3,O=C1CCC(=O)N(O)CCCCCNC(=O)CCC(=O)N(O)CCCCCNC(=O)CCC(=O)N(O)CCCCCN1,23.5% (active)
4,C[C@H]1[C@H](c2ccccc2)Oc2cc(Br)ccc2S(=O)(=O)N1Cc1cccc(F)c1,1.98%
5,COC(=O)C1=C(C)NC(=S)NC1c1ccc(OC)cc1 (stereo not drawn),3.49%
6,Oc1c(CN2CCN(c3ccc(F)cc3)CC2)cc(Cl)c2cccnc12,13% (active)
7,CC(=O)C1=C(C)N(Cc2ccccc2)C(=S)NC1c1cccc(Br)c1 (stereo not drawn),2.19%
8,COc1ccccc1Cc1c(-c2ccc(F)cc2)nc2ccc(C)cn12,2.63%
9,O=C1[C@@H](c2ccccc2)[C@@H](c2ccccc2)N1c1ccccc1,1.64%
10,Cc1noc(C)c1NC(=O)Nc1ccc2c(c1)C(=O)N([C@H](C)CO)C[C@H](C)[C@H](CN(C)Cc1ccncc1)OCCCC[C@@H](C)O2,2.8%
11,COC(=O)[C@]12C[C@H](CC(=O)NCCC(C)C)C(=O)N(CCc3ccc(OC)c(OC)c3)C1=C[C@H](C(C)(C)C)O[C@@H]2C,4.73%
12,Nc1ncnc2c1ncn2C1OC(CO)CC1O (stereo not drawn),3.4%
13,Cc1nc(NC(=O)C(C)(C)C)sc1[N+](=O)[O-],0.38%
14,CCOC(=O)C1=C(CSc2nnnn2C)N(C)C(=O)NC1c1ccccc1 (stereo not drawn),3.2%
15,CCn1cc(S(=O)(=O)c2cccc(C)c2)c(=O)c2cc(F)c(N3CCN(C)CC3)cc21,0.96%
16,O=C(NNC(=O)c1cc(S(=O)(=O)N2CCCCC2)ccc1Cl)c1ccccc1O,1.7%
17,O/N=C1\CC2(Cc3nonc31)OCCO2,0.95%
18,O=C(CC(=O)N/N=C\c1cccc(Cl)c1Cl)NCc1ccccc1,3.05%
19,O=C(CO/N=C/c1ccccc1O)NNC(=O)c1ccccc1Cl,0.32%
20,O=c1[nH]c(-c2ccccc2)cn1C1CCN(Cc2ccc(-c3nc4ccc(F)cc4nc3-c3ccccc3)cc2)CC1,0.95%
21,CCn1cc(C(=O)NCCC(=O)NCCO)c(=O)c2cc3c(cc21)OCO3,0.08%
22,CC(=O)C1=C(C)N(Cc2ccc(Cl)cc2)C(=S)NC1c1ccc(F)cc1 (stereo not drawn),2.81%
23,CN1CCCc2nc(-c3ccccc3)ccc21,2.87%
24,O=S1(=O)c2c(cccc2N2CCCC2)O[C@H](COCc2ccccc2)CN1C1CC1,2.78%
25,CC1CCN(C(=O)c2ncn3c2C(=O)N[C@@H](C)C3)CC1,0.88%
26,NC1=NC(=O)C(Cc2cccc(Cl)c2Cl)S1 (stereo not drawn),14.8% (active)
